Screening results (PubChem)
An excerpt weighted towards active compounds, which were near 21% of everything screened.
Shiga inhibitor – A qHTS for Small Molecule Inhibitors of Shiga Toxin; Vero cells, Shiga toxin protein synthesis inhibition reporter; inhibition, % at 38.7 µM; 290,000 compounds, 9.2% hits; AID 2315, 2010; in the data active means inhibition mostly above about 28%, no sharp cut-off; inactive means mostly below about 43%; further: 0% is about no effect
NS1 function inh – qHTS Assay for Inhibitors of Influenza NS1 Protein Function | Potency, µM (top dose mostly 46.1 µM), without a hit: top-dose activity, positive = more growth | 270,000 compounds, 0.4% hits | AID 2326, 2010; calls by dose curve; further: potency means the concentration at half of the fitted maximal effect; actives are rising curves; nearly all actives have a fitted effect of over 50% in size
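A cell-based growth assay was used: compounds that relieve NS1-induced slow growth of budding yeast raise OD600. Assay medium was yeast nitrogen base with ammonium sulphate and -URA supplement, pH 6.0, with 2% galactose.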
Pf growth 96h – Primary qHTS for delayed death inhibitors of the malarial parasite plastid, 96 hour incubation; P. falciparum luciferase reporter growth, 96 h; Potency, µM (titrated, usually from 28.7 µM), for inactives: at the highest dose activity change, negative = inhibition, most hits filed as inhibitors; 320,000 compounds, 6.9% hits; further: potency means the concentration at half of the fitted maximal effect; on the % scale 0 is the no-effect control and ±100 the full control effect
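Two-generation exposure (96 h) targets delayed-death phenotype. Reporter parasites carrying integrated firefly luciferase, in red cells at 2% hematocrit and 0.05% parasitemia final, kept at 37 C, 5% CO2; luminescence loss indicates inhibition.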
CHX counter – Cycloheximide Counterscreen for Small Molecule Inhibitors of Shiga Toxin. cell reporter, cycloheximide protein synthesis inhibition counterscreen. max response, %. 300,000 compounds, 12% hits; in the data active means max response mostly above about 13%, no sharp cut-off; inactive means mostly below about 14%; further: read at 38.3 µM for the half of the compounds with a filed dose; 0% is about no effect
Pf growth 48h – Primary qHTS for delayed death inhibitors of the malarial parasite plastid, 48 hour incubation. P. falciparum luciferase growth in erythrocytes, 48 h. Potency, µM (series often up to 28.7 µM), for the others: top-dose activity change, negative = inhibition, hits mostly inhibitors. 310,000 compounds, 5.9% hits. AID 504832, 2011; further: potency means the concentration at half of the fitted maximal effect; on the % scale 0 is the no-effect control and ±100 the full control effect
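In quantitative HTS format, infected erythrocytes bearing luciferase-reporter parasites were treated for a single generation at 37 C. Luminescence after adding detection reagent served as the growth measure.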
* marks the source's active call; other numbers are inactive results. Unless noted, the call rests on the fitted dose curve; in most records, active means well fitted inhibition curve with a large enough effect; inconclusive means small, poorly fitted or top-dose-only effect, or another doubt; inactive means no such curve, though single readings can be large or run the other way.

Results for COc1ccc2nc(Nc3ccccc3OC)sc2c1 ?
Shiga inhibitor: 90.2*; Pf growth 96h: inactive; CHX counter: 32.3*; Pf growth 48h: 430.4%

How did CCOc1ccc(C(=O)N2CCN(S(=O)(=O)c3cccs3)CC2)c(OCC)c1 do in these assays?
Shiga inhibitor: -22.3; NS1 function inh: 11.4%; Pf growth 96h: 4.0%; CHX counter: 13.2; Pf growth 48h: inconclusive

How did CCOc1ccc(NC(=O)Cn2nnc3c(cnn3-c3ccc(F)cc3)c2=O)cc1 do in these assays?
Shiga inhibitor: -2.0; Pf growth 96h: inconclusive; CHX counter: -3.0; Pf growth 48h: -9.5%

How did CC(=O)N1CCN(c2ccccc2NC(=O)c2ccco2)CC1 do in these assays?
Shiga inhibitor: -9.3; NS1 function inh: 3.8%; Pf growth 96h: -1.4%; CHX counter: 12.9; Pf growth 48h: inconclusive

Results for O=C(CSc1ncccn1)N/N=C/c1ccccc1[N+](=O)[O-] ?
Shiga inhibitor: 46.9; Pf growth 96h: 9.4%; CHX counter: 9.9; Pf growth 48h: 11.5%

Results for CCOC(=O)c1ccc(-c2c(-c3ccccc3OC)sc3cc4c(cc23)OCO4)cc1F ?
Pf growth 96h: inconclusive; Pf growth 48h: 1.85µM*

How did COc1ccccc1OCC(=O)NNC(=O)c1cnccn1 do in these assays?
Shiga inhibitor: -2.9; NS1 function inh: 5.6%; Pf growth 96h: 124.0%; CHX counter: 1.7; Pf growth 48h: inconclusive

What do the screens show for `O=C(Nc1nnc(-c2ccc(F)cc2)o1)c1ccc(S(=O)(=O)N2CCOCC2)cc1`?
Shiga inhibitor: -3.6; NS1 function inh: 2.3%; Pf growth 96h: 3.29µM*; CHX counter: -2.7; Pf growth 48h: inconclusive

How did Cc1ccc(Cn2cccc2/C=C2/C(=N)N3C=CSC3=NC2=O)cc1 do in these assays?
Shiga inhibitor: -15.1; NS1 function inh: 6.1%; Pf growth 96h: 6.57µM*; CHX counter: -2.3; Pf growth 48h: 1.9%

What do the screens show for `CCN=C1S/C(=C\c2cc(Br)c(O)c(OC)c2)C(=O)N1CC`?
Shiga inhibitor: -3.1; NS1 function inh: 1.5%; Pf growth 96h: inconclusive; CHX counter: -1.0; Pf growth 48h: -7.5%

Results for Fc1cccc(Cl)c1C1Nc2cccc3cccc(c23)N1 ?
Shiga inhibitor: 33.8; NS1 function inh: -47.5%; Pf growth 96h: -2.1%; CHX counter: 24.0*; Pf growth 48h: inconclusive

How did O=C(NCCc1ccccc1)c1cccnc1 do in these assays?
Shiga inhibitor: 63.0*; NS1 function inh: -7.2%; Pf growth 96h: 186.9%; CHX counter: 37.1*

Results for CCC(Sc1nc2ccccc2c(=O)n1CC1CCCO1)C(=O)NCc1cccnc1 (configuration not stated) ?
Shiga inhibitor: -9.3; NS1 function inh: -6.4%; Pf growth 96h: 11.0%; CHX counter: -3.4; Pf growth 48h: inconclusive

Results for O=C(CSc1ccc(F)cc1)Nc1ccc(N2CCOCC2)c(Cl)c1 ?
Shiga inhibitor: 26.4; NS1 function inh: -16.0%; Pf growth 96h: 142.2%; CHX counter: 19.9; Pf growth 48h: 13.4%

What do the screens show for `CC(C)(C)c1ccc(OCc2cnc(Cl)s2)cc1`?
Shiga inhibitor: 75.1*; NS1 function inh: 0.2%; Pf growth 96h: 4.5%; CHX counter: 34.6*; Pf growth 48h: 25.2%

How did CCCOc1ccc(C(=O)CCNc2ccc(C)c(Cl)c2)cc1 do in these assays?
Shiga inhibitor: -11.3; NS1 function inh: 8.3%; Pf growth 96h: 67.7%; CHX counter: -3.3; Pf growth 48h: 42.6%

What do the screens show for `COc1ccc(-n2cc(CNCCc3nc(C)cc(C)n3)c(-c3ccccc3Cl)n2)cc1`?
Shiga inhibitor: 8.2; NS1 function inh: -0.3%; Pf growth 96h: inconclusive; CHX counter: 3.8; Pf growth 48h: 11.7µM*

How did COc1ccc(/C=C(\NC(=O)c2ccccc2Cl)C(=O)NCCCC(=O)O)cc1 do in these assays?
Shiga inhibitor: -8.4; NS1 function inh: 3.7%; Pf growth 96h: -65.8%; CHX counter: 4.9; Pf growth 48h: 23.8%

How did Cc1nc([N+](=O)[O-])nn1C12CC3CC(CC(Cl)(C3)C1)C2 do in these assays?
Shiga inhibitor: -14.3; NS1 function inh: 19.2%; Pf growth 96h: -21.4%; CHX counter: -4.9; Pf growth 48h: inconclusive

Results for CC1CCN(C(=O)CN(c2ccc3c(c2)OCCO3)S(=O)(=O)c2ccccc2)CC1 ?
Shiga inhibitor: 53.8*; NS1 function inh: 9.8%; Pf growth 96h: -8.4%; CHX counter: 35.7*; Pf growth 48h: inconclusive

How did Cc1nc(C(=O)NNC(=O)Nc2ccccc2)cs1 do in these assays?
Shiga inhibitor: 17.7; NS1 function inh: 1.4%; Pf growth 96h: 25.2%; CHX counter: 12.6*; Pf growth 48h: 8.5%

Results for C=Cc1cccc(NC(=O)c2ccc(NC(=O)c3ccco3)cc2)c1 ?
Shiga inhibitor: 35.2*; NS1 function inh: -29.3%; Pf growth 96h: 1.47µM*; CHX counter: 19.1*; Pf growth 48h: -5.3%

How did O=C(CSc1nnc(NC(=O)c2ccc(S(=O)(=O)N3CCOCC3)cc2)s1)Nc1ccccc1C(F)(F)F do in these assays?
Shiga inhibitor: -7.5; NS1 function inh: 3.9%; Pf growth 96h: -1.7%; CHX counter: -1.4; Pf growth 48h: 0.4%

Results for O=c1[nH]c(-c2ccncc2)nc2ccccc12 ?
Shiga inhibitor: -2.0; NS1 function inh: -88.7%; Pf growth 96h: 7.38µM*; CHX counter: -2.9; Pf growth 48h: 32.9%

Results for COc1ccc(C(=O)N2CCN(S(=O)(=O)c3cc(Cl)ccc3OC)CC2)cc1 ?
Shiga inhibitor: -12.9; NS1 function inh: -34.1%; Pf growth 96h: -1.1%; CHX counter: -2.8; Pf growth 48h: -27.2%

What do the screens show for `COCC(C)NCc1ccccc1C` (configuration not stated)?
Shiga inhibitor: -9.1; NS1 function inh: -3.5%; Pf growth 96h: 11.7µM*; CHX counter: -1.8; Pf growth 48h: 10.1%

Results for CCOCC(=O)Nc1nc2ccccc2s1 ?
Shiga inhibitor: 124.7*; NS1 function inh: 0.5%; Pf growth 96h: 14.7µM*; CHX counter: 47.6*; Pf growth 48h: 432.6%

How did COC(=O)c1cc(S(=O)(=O)NCC2CCN(CCc3cccs3)CC2)cn1C do in these assays?
Shiga inhibitor: -5.0; NS1 function inh: 21.5%; Pf growth 96h: -15.7%; CHX counter: -5.5; Pf growth 48h: -25.5%

How did O=C(Nc1ccc(F)cc1F)c1noc2c1CCC2 do in these assays?
Shiga inhibitor: 58.8*; NS1 function inh: -1.1%; Pf growth 96h: 37.4%; CHX counter: 34.9*; Pf growth 48h: inconclusive

How did Cn1nc(C(C)(C)C)cc1C(=O)O do in these assays?
Shiga inhibitor: -9.4; NS1 function inh: 0.9%; Pf growth 96h: 9.28µM*; CHX counter: -1.3; Pf growth 48h: 11.6%
